SRC1 TRFRET art: counter-screen for PPARgamma SRC-1 recruitment agonists: TR-FRET artefact; TR-FRET detection artefact counter-screen, emission ratio; hits give high values; TR-FRET ratio at 8 µM; 99,000 compounds, 0.34% hits; AID 1051; in the data active = TR-FRET ratio above about 2300
PPARg SRC-3 ag: agonists of human PPARgamma SRC-3 coactivator recruitment. P37231. biochemical PPARgamma/SRC-3 coactivator recruitment assay. activation, % at 8 µM. 200,000 compounds, 0.26% hits. AID 731; in the data active = activation above about 23%;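 note: 0% = DMSO and 100% = reference agonist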
Target sequence (P37231 whole entry, looked up): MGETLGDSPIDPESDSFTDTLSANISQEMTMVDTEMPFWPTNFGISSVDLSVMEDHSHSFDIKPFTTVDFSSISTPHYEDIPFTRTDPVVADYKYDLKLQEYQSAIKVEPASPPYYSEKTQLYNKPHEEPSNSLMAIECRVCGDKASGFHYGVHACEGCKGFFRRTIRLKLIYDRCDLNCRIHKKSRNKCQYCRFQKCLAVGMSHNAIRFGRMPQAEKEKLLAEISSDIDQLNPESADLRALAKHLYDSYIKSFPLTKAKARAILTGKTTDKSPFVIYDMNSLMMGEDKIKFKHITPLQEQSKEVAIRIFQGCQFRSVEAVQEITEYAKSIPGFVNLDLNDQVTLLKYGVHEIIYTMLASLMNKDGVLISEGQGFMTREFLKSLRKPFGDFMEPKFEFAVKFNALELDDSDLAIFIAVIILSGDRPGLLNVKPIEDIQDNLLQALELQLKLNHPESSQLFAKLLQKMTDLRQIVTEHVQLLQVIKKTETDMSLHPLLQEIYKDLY
PPARg SRC2 recr: PPARgamma-driven SRC-2 recruitment agonism; 200,000 compounds, 0.34% hits; P37231; activation, % at 8 µM; AID 1032; PPARgamma LBD-SRC-2 recruitment, biochemical;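 note: 0% = vehicle and 100% = reference agonist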
SRC2 TRFRET art: flags TR-FRET format artefacts in PPARgamma SRC-2 recruitment agonist screen; TR-FRET artefact counter-screen; hits give high values; TR-FRET ratio at 8 µM; 200,000 compounds, 0.4% hits; in the data active = TR-FRET ratio above about 2000
PPARg SRC1 recr: agonists of human PPARgamma SRC-1 coactivator recruitment; P37231; PPARgamma-SRC-1 coactivator recruitment biochemical assay; activation, % at 8 µM; 200,000 compounds, 0.41% hits; AID 631; in the data active = activation above about 19%;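 note: 0% = DMSO and 100% = reference agonist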
SRC3 TRFRET art: counter-screen for PPARgamma SRC-3 recruitment agonists: TR-FRET artefact; PPARgamma/SRC-3 format; hits give high values; TR-FRET ratio at 8 µM; 99,000 compounds, 0.39% hits; AID 1048; in the data active = TR-FRET ratio above about 2000
PPARg SRC2 conf: human PPARgamma SRC-2 recruitment agonism, confirmation; shares compounds with PPARg SRC-3 ag; biochemical SRC-2 recruitment by PPARgamma; activation, % at 8 µM; 790 compounds, 52% hits; AID 1297;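 note: 0% = vehicle alone and 100% = reference agonist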
PPARg SRC1 ag: confirmation of agonists of SRC-1 recruitment by human PPARgamma; shares compounds with PPARg SRC-3 ag; activation, % at 8 µM; 790 compounds, 43% hits; PPARgamma–SRC-1 coactivator recruitment biochemical assay; in the data active = activation above about 20%;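 note: 0% = vehicle wells and 100% = reference agonist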
PPARg SRC3 ag: human PPARgamma SRC-3 recruitment agonism, confirmation | shares compounds with PPARg SRC-3 ag | biochemical PPARgamma-SRC-3 coactivator recruitment, agonist mode | activation, % at 8 µM | 790 compounds, 29% hits | AID 1301; in the data active = activation above about 24%;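 note: 0% = vehicle wells and 100% = reference agonist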
An asterisk follows results filed as active; . = no result given. Shown are actives, neighbours in structure and some others; about 0.9% of the full set was active somewhere. Cut-off read from the data, not from the text of the source, unless noted: active = activation above about 22%; inactive = the rest.

SMILES | SRC1 TRFRET art | PPARg SRC-3 ag | PPARg SRC2 recr | SRC2 TRFRET art | PPARg SRC1 recr | SRC3 TRFRET art | PPARg SRC2 conf | PPARg SRC1 ag | PPARg SRC3 ag
Cc1ccc(C2C(C(=O)c3cccs3)=C(O)C(=O)N2c2nnc(C)s2)cc1 (stereo not drawn) | 2419* | 7 | 12 | 2089* | 23* | 2078* | 20 | 17 | 14
COc1cc(OC)cc(-c2nc3ccccc3c(=O)n2OC(=O)c2ccc(C)c(C)c2)c1 | 1932 | 5 | 10 | 1695 | 7 | 1580 | . | . | .
Cc1ccsc1/C=N/n1c(COc2ccccc2)n[nH]c1=S | 1880 | 2 | 10 | 1628 | -5 | 1597 | . | . | .
CS(=O)(=O)c1sc2nc(-c3cccs3)cc(-c3ccccc3)c2c1N | . | 25 | 30* | 2002* | 22* | . | 28* | 22* | 21
CN1CCN(C(=O)CCCOc2cc(=O)n(C)c3ccccc23)CC1 | . | 6 | 7 | 1511 | 6 | . | . | . | .
CC(=O)c1sc(Nc2ccc(C)cc2)nc1C | 2030 | 2 | 9 | 1619 | 6 | 1514 | . | . | .
CCOc1ccccc1N1CCN(c2nc(N)c(C#N)c(CC#N)c2C#N)CC1 | . | 29* | 16 | 1666 | 8 | . | 3 | 1 | 2
O=c1[nH]c2sc3c(c2c(=O)n1Cc1ccccc1)CCC3 | . | -1 | 10 | 1537 | -1 | . | . | . | .
Cc1cc(C(=O)OCC(=O)c2ccc(Br)s2)c(C)o1 | . | 31* | 8 | 1872 | 20* | . | 41* | 30* | 30*
Nc1ccc(-c2nc3ccc(N)cc3[nH]2)cc1 | 2123 | 8 | 18 | 1836 | 31* | 2018 | 3 | 12 | 3
N#Cc1ccc(NC(=O)COC(=O)CCNS(=O)(=O)c2ccccc2)cc1 | 1687 | 1 | -5 | 1433 | -5 | 1601 | . | . | .
CCn1c(=O)cc(SCC(=O)Nc2cccc(SC)c2)c2ccccc21 | . | 47* | 42* | 2529* | 35* | . | 44* | 28* | 28*
CCn1c(=O)cc(SCC(=O)Nc2cccnc2)c2ccccc21 | . | 27* | 45* | 2082* | 19* | . | 31* | 20* | 18
COc1ccc(/C=C(/C#N)C(=O)Nc2ccccc2C)cc1C(=O)O | 1970 | 4 | -1 | 1715 | 5 | 1518 | . | . | .
CC1(C)Cc2ccccc2-c2nnc(SCC(=O)N3CCc4ccccc43)n21 | . | 25 | 17 | 1651 | 24* | . | 13 | 13 | 11
CCCCN(CC)C(=O)CSc1cc(=O)n(C)c2ccccc12 | . | 74* | 51* | 2446* | 55* | . | 32* | 20* | 21
Cc1ccc(NC(=O)CN2CCN(CCN=CC3=C(O)CC(c4ccc(C)cc4)CC3=O)CC2)cc1 (stereo not drawn) | 1780 | 3 | 4 | 1396 | -2 | 1719 | . | . | .
Cc1cc2nc(-c3ccc(SCc4ccccc4C#N)nc3)[nH]c2cc1C | . | 46* | 59* | 2284* | 36* | . | 32* | 20* | 20
O=C1NC(=S)S/C1=C\c1ccc(SCc2ccco2)o1 | 1829 | 14 | 33* | 1647 | 21* | 1738 | 2 | 6 | 2
CCCCc1ccc(/C=C(\C#N)C(N)=S)s1 | 1995 | -1 | 0 | 1625 | 4 | 1538 | . | . | .
COc1cc(/C=C(\C#N)C(=O)Nc2cccc3ncccc23)cc(OC)c1OC | 1866 | 24* | 10 | 1527 | 9 | 1573 | 3 | 10 | 13
O=C1NC(c2ccccc2)C(C(=O)c2cccs2)=C1O (stereo not drawn) | . | 14 | 10 | 1704 | 20* | . | 10 | 8 | 7
Cc1ccccc1OCC(O)CN(Cc1ccccc1O)C1CCCCC1 (stereo not drawn) | 1581 | -1 | -7 | 1356 | -4 | 1446 | . | . | .

Compound activity: PubChem, The Scripps Research Institute Molecular Screening Center
